High-throughput results deposited in PubChem BioAssay by several laboratories.
This is a sample that favours compounds with a hit; in the whole collection about 3.3% have one here.
eIF4E 4G PPI: inhibitors of eIF4E and eIF4G interaction in translation initiation; P63073+Q04637; TR-FRET eIF4E-eIF4GI(517-606) binding, 2 h; inhibition, % at 21.7 µM; 220,000 tested, 0.37% active; AID 782;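 further: 0% = full FRET control wells and 100% = background wells lacking eIF4GI fragment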
Mcl1-Bid inh: Mcl-1/Bid interaction inhibition | Q07820 | TR-FRET Mcl-1/Bid-Dy647 peptide binding, 1536-well | inhibition, % at 21.7 µM | 220,000 tested, 0.97% active;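 active means compounds that cut the binding signal by more than half at the single screening dose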;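 further: His-tagged Mcl-1 with europium anti-His antibody binding Bid BH3 peptide; 0% = Mcl-1 plus peptide wells and 100% = peptide-only wells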
14-3-3 Bad PPI: disrupts binding of bovine 14-3-3 zeta to phospho-Bad peptide; TR-FRET 14-3-3zeta/Dy647-pBad peptide displacement, 1 h; 220,000 tested, 0.71% active; P63103; AID 781; inhibition, % at 21.7 µM;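 active means inhibition above about 70%, limit read from the data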;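 further: 0% = full 14-3-3 plus peptide FRET controls and 100% = background without 14-3-3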
NCF1 inh: inhibitors of human p47phox binding | P14598 | p47phox/p22phox peptide binding, fluorescence polarization, 2 h | inhibition, % at 24.7 µM | 220,000 tested, 0.53% active | AID 1274;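 further: 0% = p47phox with labelled peptide and 100% = labelled peptide alone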
Bim-Mcl-1: disrupts Bim peptide binding to human Mcl-1; inhibition, % at 10 µM; 190,000 tested, 0.1% active; Bead-based flow cytometry, Bim peptide-Mcl-1 binding; Q07820; AID 1009; in the data active means inhibition above about 40%;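 further: 0% = no compound tracer wells and 100% = peptide blocker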
Mcl1-Noxa inh: Mcl-1/Noxa interaction inhibition; Q07820; TR-FRET Mcl-1/Noxa peptide binding, 2 h; inhibition, % at 21.7 µM; 220,000 tested, 1.5% active; AID 1022;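 active means compounds that cut the protein-peptide binding signal by more than 50% relative to plate controls in a single-dose test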;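 further: His-tagged Mcl-1 with rhodamine Noxa BH3 peptide and terbium anti-His antibody; 0% = Mcl-1 plus Noxa peptide wells and 100% = peptide-only wells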
Numbers without * were called inactive; . = not tested or not shown; [ ] = dose if it differs, or a comment.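 How the source made its calls, unless noted: active means inhibition above about 30% (limit read from the data); inactive means the rest.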

SMILES	eIF4E 4G PPI	Mcl1-Bid inh	14-3-3 Bad PPI	NCF1 inh	Bim-Mcl-1	Mcl1-Noxa inh
N#Cc1cc(-c2ccccc2)nc(Oc2ccccc2)n1	-1	83*	0	0	-5	-1
CCN(CC)S(=O)(=O)c1ccc(Cl)c(C(=O)Oc2cccnc2)c1	58*	-17	27	-17	-2	8
COc1cc(/C=N/NC(=O)c2ccc(COc3ccccc3Cl)o2)cc(Br)c1O	12	40	38	15	-19	73*
C=CCN1C(=O)CSC1=Nc1cccc(O)c1	30*	-4	9	-16	1	10
Cc1ccc([N+](=O)[O-])cc1NC(=O)CN1CCC(C)CC1	-3	-10	-2	72*	-1	4
COCCCN(C(=O)c1cc2c(s1)CCC2)c1c(N)n(Cc2ccccc2)c(=O)[nH]c1=O	5	-18	-14	0	0	53*
CN1CCSc2ccc(C(=O)Nc3cccc(F)c3)cc21	1	-113	-8	-7	.	27
O=[N+]([O-])c1ccc(N=Cc2sc3ccccc3c2O)cc1	-3	23	-5	-48	-2	33
CC(C)CNC(=S)N1CCN(C)CC1	-4	37	81*	-8	-2	-1
C=CCn1c(=NC(=O)c2ccc(S(=O)(=O)N3CCCc4ccccc43)cc2)sc2cc(S(N)(=O)=O)ccc21	7	-1	-2	-24	-4	54*
O=C(c1ccc(-c2ccccc2)cc1)N1CCN(c2ccccn2)CC1	-3	-28	-8	-3	0	16
COc1ccc(C(=O)n2nc(C)c(Br)c2C)cc1	-4	16	13	-2	-4	85*
COC(=O)c1ccc2nc(NC(=O)C(C)(C)C)sc2c1	2	-2	1	-1	-2	-19
O=C(/C=C/c1cn(-c2ccccc2)nc1-c1cccnc1)N1CCCC1	-1	-13	-6	-5	-1	-6
Cc1ccc(-n2c(SCC(=O)NCc3ccco3)nc3sc4c(c3c2=O)CC(C)(C)SC4)cc1	-21	89*	-25	-14	2	-85
COc1ccc(CCNS(=O)(=O)c2ccc3c(c2)OCCO3)cc1	1	-39	84*	-11	0	-19
CCN(CCO)c1ncnc2c1sc1nc(C(C)C)c3c(c12)CC(C)(C)OC3	6	-3	-9	-17	-3	-27
O=C(Cn1cncn1)N/N=C/c1ccccc1O	0	-77	-8	0	.	-47
Clc1cc(Br)ccc1OCCn1ccnc1	8	28	78*	3	-3	41
CC(C)NC(=O)CN1CCC(c2ccccc2)C(O)C1 (centres undefined)	-1	-11	-19	-23	0	0
COc1ccc(C2C(C#N)=C(N)OC3=C2C(=O)CCC3)cc1OC (centres undefined)	-3	70*	-1	-2	-3	-4
CC(C)(c1ccccc1)c1ccc(OCC(O)CNC2CCN(Cc3ccccc3)CC2)cc1 (centres undefined)	6	29	30	15	-3	10
CC(NC(=O)Cn1cccc1C(=O)c1ccccc1)c1ccc2c(c1)OCCO2 (centres undefined)	6	2	3	71*	-3	17
O=C(NCCN1CCN(c2ccccc2)CC1)C1CCN(S(=O)(=O)c2cccc3nsnc23)CC1	-4	-2	-6	8	-1	-2
C=CCN(C(=O)CNC(=O)c1cccs1)C(C(=O)NC1CCCCC1)c1cccnc1 (centres undefined)	-5	9	-4	47*	5	13
SMILES	eIF4E 4G PPI	Mcl1-Bid inh	14-3-3 Bad PPI	NCF1 inh	Bim-Mcl-1	Mcl1-Noxa inh
COCCn1c(SCc2nc3sc(C(=O)OC)c(C)c3c(=O)[nH]2)nc2ccccc21	-14	39	30	-67	0	23
COc1cc(NC(=O)c2ccc3c(=O)n(Cc4ccco4)c(=S)[nH]c3c2)cc(OC)c1OC	-5	52*	35	15	-2	43
N#CC1=C(S)N(c2ccccc2)C(c2ccc(-c3cccc(Cl)c3)o2)NC1=O (centres undefined)	2	-30	48	-55	-3	69*
COc1ccc2c(c1O)C(=O)c1ccccc1C2=O	4	21	24	-5	-1	30
c1ccc(Nc2cccc(Nc3ccccc3)n2)cc1	4	-21	-6	-15	32	72*
O=C(O)CCCCCN1C(=O)/C(=C\c2cn(-c3ccccc3)nc2-c2cccs2)SC1=S	45*	89*	64	-5	.	99*
CC(C)C(=O)Nc1cc(C(F)(F)F)ccc1-n1ccnc1	0	0	4	-8	0	9
CCC1CCC2(CC1)NC(CO)(CO)CO2 (centres undefined)	2	64*	10	-5	-2	2
NS(=O)(=O)c1ccc(Sc2nc3ccccc3s2)c([N+](=O)[O-])c1	-1	-14	-3	-12	.	-2
Cc1ccccc1CN1CCN(Cc2ccccc2C(F)(F)F)CC1	-10	-7	75*	-27	0	5
Cn1c(SCC(=O)Nc2ccc3nc(SCC(=O)NC4CC4)sc3c2)nnc1-c1ccccc1	-2	8	5	1	-2	12
COc1ccc(N2CSC3=C(C#N)C(c4cc(OC)ccc4OC)CC(=O)N3C2)c(OC)c1 (centres undefined)	-2	-13	-6	7	16	49
CCN(CC)Cc1cc(C(=O)O)c(-c2ccccc2)o1	-3	-52	1	-6	.	-3
CCOc1ccccc1NC(=O)CNS(=O)(=O)c1ccc2nc(C)sc2c1	-4	0	0	1	-4	-7
CCOc1cccc2cc(C(N)=O)c(=N)oc12	2	-13	-6	1	.	3
COC(=O)Cc1[nH]c(=S)[nH]c1C(=O)OC	8	-17	-6	0	.	3
C=CCc1ccccc1OCC(O)CN1CCN(C(=O)OCC)CC1 (centres undefined)	4	-45	4	-4	-2	12
CCCN1C(=O)/C(=C\C=C2/Sc3ccccc3N2CC)SC1=S	-3	-26	-16	77*	3	-9
CC1=CC(C)[C@H](/C=N/n2c(=O)[nH]c3c([nH]c4ccc(Br)cc43)c2=O)C(C)C1 (some centres undefined)	-2	-34	-12	-9	0	11
O=C(CSc1nc2ccccc2c(=O)n1-c1ccccc1Cl)Nc1cccc(S(=O)(=O)N2CCOCC2)c1	-6	-34	-4	-42	-1	-16
Cc1cccc2cc3c(N)c(C#N)sc3nc12	-4	-8	-2	-52	4	30
NC(=NCc1ccc2c(c1)OCO2)NC(=O)c1ccccc1	68*	7	77*	-12	-1	9
